Consider 62 molecules from PubChem BioAssay AID686979 (National Center for Advancing Translational Sciences (NCATS), 2013).

About 50,000 (12%) of roughly 420,000 compounds were called active. Inconclusive results (about 26%) are left out. The call rests on the fitted dose curve; in most records, active means well fitted inhibition curve with a large enough effect; inconclusive means small, poorly fitted or top-dose-only effect; inactive means flat fitted curve, though single readings scatter. The list comes from a sample in which actives are over-represented; it also holds similar structures and randomly drawn compounds. Where a call stands in place of a potency, no number is given.
Potency means the concentration at half of the fitted maximal effect.

This experiment in a line: qHTS for Inhibitors of human tyrosyl-DNA phosphodiesterase 1 (TDP1): qHTS in cells in presence of CPT. Further: nearly all actives have a fitted effect of over 55% in size. The following applies: chicken DT40 Tdp1-/-;hTDP1 cells + 20 nM CPT, ATP luminescence, 48 h; series mostly up to 46.2 µM. In outline:
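Cell growth measured by CellTiter-Glo luminescence after a minimum 48 h, 37 C compound exposure with 20 nM CPT in Tdp1-knockout DT40 cells stably expressing hTDP1, seeded 400/well; qHTS titration format.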
As for `CS(=O)(=O)N(CC(=O)NC1CCCC1)Cc1ccc(F)cc1`, the Potency result is “inactive”.
As for `Cc1ccc(N2C(=O)C(Cc3ccccc3)NC2=S)cc1` (configuration not stated), the Potency entry is “inactive”.
Turning to `COCCN1C(=O)c2oc3c(C)cc(C)cc3c(=O)c2C1c1cccc(O)c1` (configuration not stated), the Potency entry was “inactive”.
`N/C(=N\OC(=O)/C=C/c1ccccc1)c1ccc(Br)cc1`: the Potency entry is “inactive”.
As for `CC(C)(C)NC(=O)Cn1cnc2cc([N+](=O)[O-])ccc2c1=O`, the entry is “inactive”; as for `COC(=O)c1sc(=S)n(-c2ccc(Cl)cc2)c1C`, “inactive”.
Then `CCCCCNC(=O)c1cccnc1SCC(=O)Nc1ccccc1OC`, with “inactive”; and `CCOc1cccc(/C=C/c2ccc3ccccc3n2)c1OC(C)=O`, with 18.4 µM (active).
As for `COc1cc2[nH]c(=O)n(Cc3ccc(C(=O)NC4CCN(Cc5ccccc5)CC4)cc3)c(=O)c2cc1OC`, the entry is “inactive”; as for `O=C(Cc1ccccc1)N/N=C/c1ccc(Cl)cc1Cl`, “inactive”.
For `Cc1ccccc1S(=O)(=O)NC(=O)C1(C)CCN1C(=O)Cc1ccc(Cl)cc1Cl` (configuration not stated), the Potency result is “inactive”.
Then `CCCCc1ccc(S(=O)(=O)NC(=O)C2(C)CCN2C(=O)c2ccccc2)cc1` (configuration not stated), with “inactive”; and `O=C(Nc1ccc(Oc2ccccc2)cc1)C1CCN(S(=O)(=O)c2ccc(Cl)cc2)CC1`, with “inactive”.
Then `Cc1ccc(NS(=O)(=O)c2ccc(N/N=C/c3ccccc3OCC(=O)O)c([N+](=O)[O-])c2)c(C)c1`, with “inactive”; and `O=C(CNC(=O)c1ccccc1Br)NNC(=O)c1cccs1`, with “inactive”.
Then `CNC(=S)N/N=C/c1ccc(N2CCOCC2)s1`, with 4.61 µM (active); and `Cc1occc1-c1nnc(SCC(=O)NC2CCCCC2)o1`, with “inactive”; and `COc1ccc(NC(=O)NCc2ccc3c(c2)OCO3)c(OC)c1`, with “inactive”.
As for `CCOC(=O)CNC(=O)c1nn(-c2cccc(OC)c2)c(=O)c2ccccc12`, the Potency entry was “inactive”.
Then `Cc1ccc2c(c1)N(C(=O)CCC(=O)NCc1cccnc1)CCO2`, with “inactive”.
Take `O=C(CN1C(=O)NC2(CCCCC2)C1=O)NCCc1c[nH]c2ccccc12`: the Potency entry is “inactive”.
As for `O=C(CSc1nnc(Nc2ccccc2F)s1)NC1CCCC1`, the entry is “inactive”; as for `COc1ccc(CC(=O)N2CC(=O)Nc3ccc(Br)cc3C2c2ccc(F)cc2)cc1OC` (configuration not stated), 16.4 µM (active); as for `CC(Nc1nc(N2CCN(CCO)CC2)nc2ccccc12)c1ccccc1` (configuration not stated), “inactive”.
For `O=c1[nH]oc(O)c1-c1ncc(C(F)(F)F)cc1Cl`, the Potency result is “inactive”.
In the case of `Cc1ccc(C(=O)NNC(=O)c2ccc3c(c2)OCCO3)cc1`, the Potency result was “inactive”.
Then `COCCCn1c(SCC(=O)NC2CCCC2)nnc1-c1ccccc1`, with “inactive”; and `CC(Oc1ccc(Cl)cc1)c1ccnn1S(C)(=O)=O` (configuration not stated), with “inactive”.
Then `Cc1ccc(NC(=S)NC(NC(=O)Cc2cccc3ccccc23)C(Cl)(Cl)Cl)cc1` (configuration not stated), with “inactive”; and `Cc1ccc(-n2cnc3cc(C(=O)NCCC4=CCCCC4)ccc32)cc1Cl`, with 18.4 µM (active); and `CC(C)C1CC2=C(C(=O)OC(C)(C)O2)C(c2ccc(F)cc2)O1` (configuration not stated), with “inactive”.
As for `CCO[C@H]1OC(C(=O)N2CCOCC2)=C[C@@H](c2ccc3c(c2)OCO3)[C@@H]1CCCO`, the entry is “inactive”; as for `COc1ccc(CCN2C(=O)CC(N3CCC(C(N)=O)CC3)C2=O)cc1OC` (configuration not stated), 25.9 µM (active).
In the case of `CCOc1ccc(S(=O)(=O)NCCC(=O)NCC(C)(C)N2CCOCC2)cc1`, the Potency result was “inactive”.
Then `O=C(OCc1cn([C@@H]2C[C@H](c3ccc(Cl)cc3)N(Cc3cccs3)C[C@H]2O)nn1)c1ccccc1`, with “inactive”; and `CCOC(=O)N1CCN(C(=O)c2ccc3c(=O)n(CCc4ccc(OC)c(OC)c4)c(=O)[nH]c3c2)CC1`, with 20.6 µM (active); and `O=S1(=O)CC(N2CCN(CCO)CC2)CN1Cc1cn(Cc2cccc(Cl)c2)nn1` (configuration not stated), with “inactive”.
As for `CCn1ncc(CNC(=O)C2(C)CC2(Br)Br)c1C` (configuration not stated), the entry is “inactive”; as for `CCOC(=O)C(C)Oc1cccc2c(=O)n(CC(=O)N3CCc4ccccc43)ccc12` (configuration not stated), “inactive”.
As for `NC(=O)C1CC(=O)N(c2ccc(OCC(=O)NCc3ccccc3)cc2)C1` (configuration not stated), the entry is “inactive”; as for `COc1ccc(S(=O)(=O)N(CC(=O)N/N=C/c2ccc(C(=O)O)cc2)Cc2ccccc2)cc1OC`, “inactive”; as for `O=C(Nc1nnc(-c2ccccc2)o1)c1cccc(S(=O)(=O)N2CCOCC2)c1`, 13 µM (active).
In the case of `CC1CCN(C(=O)CSc2nnc(-c3ccco3)n2N)CC1`, the Potency result is “inactive”.
With `COc1cc(/C=N/N=C(\N)c2nonc2N)cc(OC)c1OC`, the Potency entry is “inactive”.
As for `COc1ccccc1-c1nc(C#N)c(N2CCC(C(N)=O)CC2)o1`, the entry is “inactive”; as for `Clc1cccc[n+]1CCCC[n+]1ccccc1Cl`, “inactive”.
Then `O=C(COC(=O)c1cc(S(=O)(=O)N2CCCCC2)ccc1Cl)NCc1ccco1`, with “inactive”; and `O=C(NCc1cccs1)C(=O)NCC1OCCCN1S(=O)(=O)c1ccc(F)cc1` (configuration not stated), with “inactive”.
As for `SCc1nc2ccc(Cl)cc2[nH]1`, the figure is 5.62 µM (active); as for `Cc1nnc(SCC2=C(C(=O)O)N3C(=O)C(NC(=O)Cn4nc(C)c(Cl)c4C)C3SC2)s1` (configuration not stated), “inactive”; as for `COc1cc(C(=O)NCC(c2ccc(Cl)cc2)N2CCOCC2)cc(OC)c1OC` (configuration not stated), 16.4 µM (active).
As for `COCCn1c(C)cc(C(=O)CSc2nc3ccccc3c(=O)n2C(C)COC)c1C` (configuration not stated), the Potency was 20.6 µM (active).
Regarding `Cn1c(N)c(C(=O)COC(=O)COc2ccc(Cl)cc2)c(=O)n(C)c1=O`, the Potency entry was “inactive”.
Then `C[C@H](NS(=O)(=O)c1ccc(Cl)cc1)C(=O)OCC(=O)N1CCOCC1`, with “inactive”; and `CCCc1[nH]nc2c1C(c1ccc(Br)s1)C(C#N)=C(N)O2` (configuration not stated), with 6.51 µM (active).
Then `COc1cc2c(cc1OC)CN(C(=O)c1cc(S(=O)(=O)N3CCCCC3)ccc1Cl)CC2`, with 20.6 µM (active); and `CCCCN(C)CCNC(=O)C1CCCN(S(=O)(=O)c2cccc3nsnc23)C1` (configuration not stated), with “inactive”; and `Cc1cccc(C)c1Nc1c(-c2ccccc2O)nc2ncccn12`, with 20.6 µM (active).
As for `COc1ccccc1N1CCN(CCN2C(=O)c3ccccc3C(C)(C)C2=O)CC1`, the figure is 14.6 µM (active); as for `O=C(NCCc1ccccc1)Oc1ccc(Cl)cc1`, “inactive”; as for `CC1CCN(C(=S)c2cccc(O)c2)CC1`, “inactive”.
Regarding `CC(C)(C)c1cc[n+](-c2[nH]c(=O)sc2/C=N/N=C(\[O-])c2ccccc2)cc1`, the Potency entry is “inactive”.
